Assay [1] addresses human Constitutive Androstane Receptor (CAR), NR1I3 (gene 9970) (UniProt Q14994). In words: NVS_NR_hCAR_Antagonist: NovaScreen (NVS) Nuclear Receptor Binding Assay for human Constitutive Androstane Receptor Antagonism (CAR) (AID 2283344). The method in brief:
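Cell-free TR-FRET binding read 1 h after dosing, antagonist mode; loss of signal versus DMSO baseline. Primary screen in duplicate at a single 25 uM; actives retested in concentration series.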

Assay [2] has as its target chimpanzee Androgen Receptor (AR), AR (gene 747460) (UniProt O97775). The assay can be described thus: NVS_NR_cAR: NovaScreen (NVS) Nuclear Receptor Binding Assay for chimpanzee Androgen Receptor (AR) (AID 2283346). A digest of the protocol: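 Cell-free radioligand displacement using receptor protein extracted from Sf9/Sf21 cells; bound radioligand measured by scintillation counting 72 hours after chemical dosing. Loss of signal versus DMSO baseline indicates binding; primary screen single-concentration in duplicate at 25 uM, actives followed in concentration series.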

The target of assay [3] is Estrogen receptor (Homo sapiens) (UniProt P03372). The assay can be described thus: OT_ER_ERaERa_1440: Odyssey Thera (OT) 24-hour HEK293T Protein-Complementation Assay for Estrogen Receptor-alpha/-alpha Homodimer (AID 2283349).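 Also: hits raise fluorescence above DMSO for agonists and antagonists alike.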 A digest of the protocol: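 Readout is the rise in mean fluorescence from reporter fragment complementation when ERα LBD (aa 310-547) units dimerize in HEK293T cells. Measured 24 h after dosing and analysed as increase over DMSO control.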
Chain of Estrogen receptor (Homo sapiens) (P03372 whole entry, looked up, the tested form may be a part): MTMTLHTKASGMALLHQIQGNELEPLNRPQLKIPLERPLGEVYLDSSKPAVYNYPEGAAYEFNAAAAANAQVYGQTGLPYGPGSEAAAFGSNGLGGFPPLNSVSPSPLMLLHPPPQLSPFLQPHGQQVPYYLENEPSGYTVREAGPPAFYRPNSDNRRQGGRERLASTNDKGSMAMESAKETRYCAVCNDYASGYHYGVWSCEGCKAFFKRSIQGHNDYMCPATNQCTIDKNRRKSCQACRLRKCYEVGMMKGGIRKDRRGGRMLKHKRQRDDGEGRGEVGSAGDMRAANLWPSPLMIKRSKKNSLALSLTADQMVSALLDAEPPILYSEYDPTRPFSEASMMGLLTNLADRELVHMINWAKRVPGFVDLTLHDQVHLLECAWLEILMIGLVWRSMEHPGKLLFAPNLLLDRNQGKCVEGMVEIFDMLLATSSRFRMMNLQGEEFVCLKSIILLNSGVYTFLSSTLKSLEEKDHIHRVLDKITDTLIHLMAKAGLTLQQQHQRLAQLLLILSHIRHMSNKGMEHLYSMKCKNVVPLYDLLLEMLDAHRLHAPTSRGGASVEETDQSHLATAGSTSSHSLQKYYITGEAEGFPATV

Assay [4] shares this target. In words: OT_ER_ERaERa_0480: Odyssey Thera (OT) 8-hour HEK293T Protein-Complementation Assay for Estrogen Receptor-alpha/-alpha Homodimer (AID 2283351).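 Also: rise in fluorescence from reassembled reporter fragments on ERα LBD homodimer in nucleus or whole cell.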 The method in brief:
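HEK293T cells stably expressing the human ERα ligand-binding domain (aa 310-547) as a homodimer PCA were dosed with compound for 8 h. Gain of fluorescence intensity versus DMSO vehicle was read by laser scanning cytometry.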

In assay [5] the target is Estrogen receptor (Homo sapiens) + Estrogen receptor beta (Homo sapiens) (UniProt P03372+Q92731). In words: OT_ER_ERaERb_0480: Odyssey Thera (OT) 8-hour HEK293T Protein-Complementation Assay for Estrogen Receptor-alpha/-beta Heterodimer (AID 2283352). A digest of the protocol: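 Compound added to HEK293T cells carrying split-reporter-tagged ER-alpha and ER-beta LBDs, incubated 8 hours, then imaged by laser scanning cytometer. Signal rise in nucleus, or nucleus and cytoplasm, over vehicle was fitted in the positive direction.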
Chain of Estrogen receptor (Homo sapiens) + Estrogen receptor beta (Homo sapiens) (P03372 whole entry, looked up): as the sequence (P03372 whole entry, looked up, the tested form may be a part) above
Chain of Estrogen receptor (Homo sapiens) + Estrogen receptor beta (Homo sapiens) (Q92731 whole entry, looked up): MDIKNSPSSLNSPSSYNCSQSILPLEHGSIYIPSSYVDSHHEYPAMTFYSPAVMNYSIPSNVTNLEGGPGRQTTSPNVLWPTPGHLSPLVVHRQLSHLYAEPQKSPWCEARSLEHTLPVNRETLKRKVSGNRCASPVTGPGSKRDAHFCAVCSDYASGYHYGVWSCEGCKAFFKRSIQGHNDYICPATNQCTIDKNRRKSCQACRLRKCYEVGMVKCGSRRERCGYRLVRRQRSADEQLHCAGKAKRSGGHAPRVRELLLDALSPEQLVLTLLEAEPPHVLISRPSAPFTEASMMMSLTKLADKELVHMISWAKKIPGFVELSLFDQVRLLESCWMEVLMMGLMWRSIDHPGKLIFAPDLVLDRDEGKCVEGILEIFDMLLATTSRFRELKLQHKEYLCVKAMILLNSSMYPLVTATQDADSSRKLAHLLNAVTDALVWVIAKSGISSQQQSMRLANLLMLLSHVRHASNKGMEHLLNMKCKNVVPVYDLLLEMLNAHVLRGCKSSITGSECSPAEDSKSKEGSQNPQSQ

Assay [6] addresses Androgen Receptor/SRC-1 Co-activator, AR (gene 367) (UniProt P10275). The assay can be described thus: OT_AR_ARSRC1_0960: Odyssey Thera (OT) 16-hour HEK293T Protein-Complementation Assay for Androgen Receptor/SRC-1 Co-activator (AID 2283353).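 Also: actives raise the signal above DMSO so potency reflects increased AR and SRC-1 complex.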 A digest of the protocol: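 HEK293T cells stably expressing AR and SRC-1 fused to split Venus YFP fragments via (Gly4Ser)2 linkers were dosed for 16 h. Nuclear/cytoplasmic fluorescence ratio at 488 nm, ≥400 cells per image, fitted for gain of signal versus DMSO.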

The target is the same in assay [7]. The assay can be described thus: OT_AR_ARSRC1_0480: Odyssey Thera (OT) 8-hour HEK293T Protein-Complementation Assay for Androgen Receptor/SRC-1 Co-activator (AID 2283354).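 Also: hits raise the complementation signal above DMSO so AC50 marks enhancers.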 The method in brief:
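HEK293T cells stably expressing AR and SRC-1 fused to split Venus YFP fragments via (Gly4Ser)2 linkers were read 8 h after compound dosing. Complementation was imaged at 488 and 635nm, and nuclear/cytoplasmic fluorescence ratio (488nm) was taken over ≥400 cells; gain-of-signal versus DMSO.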

Assay [8] addresses Voltage-gated inwardly rectifying potassium channel KCNH2 (Homo sapiens) (UniProt Q12809). In words: NVS_IC_hKhERGCh: NovaScreen (NVS) Ion Channel Assay for human Potassium Channel ERG (KhERGCh) (AID 2283333). The method in brief: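 Cell-free radioligand competition binding on hERG protein extracted from CHO cells, read by filter-based scintillation counting 0.75 h after dosing. Primary screen at 25 uM in duplicate, actives followed in concentration series. Signal loss fitted versus DMSO.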

Assay [9] concerns the target Small conductance calcium-activated potassium channel protein 1 (Rattus norvegicus) (UniProt P70606). In words: NVS_IC_rKCaCh: NovaScreen (NVS) Ion Channel Assay for rat Potassium Channel, Ca2+ Act., VI (KCaCh) (AID 2283336). A digest of the protocol:
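Radioligand binding to rat forebrain membranes, cell-free, read 1 hour after dosing by filter-based scintillation counting. Compounds first run in duplicate at 25 uM, actives then in concentration series; loss of signal vs DMSO indicates displacement.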

A short description of assay [10]: NVS_IC_rCaBTZCHL: NovaScreen (NVS) Ion Channel Assay for Calcium Channel, Type L, Benzothiazepine Site (CaBTZCHL) (AID 2283337). A digest of the protocol: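 Radioligand binding to the benzothiazepine site of L-type Ca channels in rat cortical membranes (cell-free), 1.5 h after dosing; filter-based scintillation counting. Loss of signal relative to DMSO baseline; primary single-concentration screen at 25 uM, actives then run in concentration series.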

Assay [11] has as its system guinea pig Histamine Receptor (H2), gene 100729734. In words: NVS_GPCR_gH2: NovaScreen (NVS) G Protein-Coupled Receptor Assay for guinea pig Histamine Receptor (H2) (AID 2283342). A digest of the protocol:
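Radioligand displacement on guinea pig striatal membranes, 1 h after dosing, filter-based scintillation counting; loss of signal versus DMSO. Single-point screen at 25 uM in duplicate, then concentration-response up to 50 uM.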

Assay [12] deals with Glutamate receptor ionotropic, kainate 1 (Rattus norvegicus) (UniProt P22756). The assay can be described thus: NVS_IC_rKAR: NovaScreen (NVS) Ion Channel Assay for rat Kainic Acid Receptors (KAR) (AID 2283334; active = hit-call score of the fitted dose curve at least 0.9, where 1 is the maximum; inactive = score below 0.9). The method in brief: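 Radioligand displacement binding using rat forebrain membranes, 1 h incubation, filter-based scintillation counting. Screened in duplicate at 25 uM, with actives retested in concentration-response up to 50 uM; fitted against DMSO.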

For assay [13], the target named is rat Peripheral-type Benzodiazepine Receptor (PBR), Tspo (gene 24230) (UniProt P16257). The assay can be described thus: NVS_MP_rPBR: NovaScreen (NVS) Membrane Protein Assay for rat Peripheral-type Benzodiazepine Receptor (PBR) (AID 2283335). The method in brief: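 Radioligand displacement, rat kidney membrane prep, 1 h exposure, filter-based scintillation read; DMSO baseline, loss-of-signal scored. Primary screen at 25 uM in duplicate, actives followed up in concentration series.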
Chain of rat Peripheral-type Benzodiazepine Receptor (PBR), Tspo (gene 24230) (P16257 whole entry, looked up): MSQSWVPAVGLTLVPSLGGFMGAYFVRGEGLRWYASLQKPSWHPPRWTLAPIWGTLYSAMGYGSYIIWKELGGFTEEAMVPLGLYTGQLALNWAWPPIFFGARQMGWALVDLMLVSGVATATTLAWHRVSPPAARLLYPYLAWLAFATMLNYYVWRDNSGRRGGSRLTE

Assay [14] addresses Bile acid receptor (Homo sapiens) (UniProt Q96RI1). In words: NVS_NR_hFXR_Antagonist: NovaScreen (NVS) Nuclear Receptor Binding Assay for human Farnesoid X Receptor Antagonism (FXR) (AID 2283350). A digest of the protocol: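 Cell-free TR-FRET ligand-binding read-out on human FXR (NR1H4) in antagonist mode, measured 1 h after dosing. Primary screen in duplicate at 25 uM, actives retested in concentration series; signal loss scored versus DMSO.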

For assay [15], the target named is rat Mineralocorticoid Receptor (MR), Nr3c2 (gene 25672) (UniProt P22199). The assay can be described thus: NVS_NR_rMR: NovaScreen (NVS) Nuclear Receptor Binding Assay for rat Mineralocorticoid Receptor (MR) (AID 2283355). The method in brief:
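Cell-free radioligand binding to MR in adrenalectomized rat brain supernatant, scintillation counted 24 h after dosing. Loss of signal versus DMSO baseline marks displacement. Primary screen in duplicate at 25 uM; actives retested as concentration series.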

Assay [16] addresses Estrogen receptor (Homo sapiens) (UniProt P03372). The assay can be described thus: NVS_NR_hER: NovaScreen (NVS) Nuclear Receptor Binding Assay for human Estrogen Receptor (ER) (AID 2283348). The method in brief: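 Cell-free radioligand binding with protein extracted from MCF7 cells; scintillation counting 18 hours after dosing. Loss of signal versus DMSO baseline read as displacement; primary single-concentration screen at 25 uM in duplicate, actives retested in concentration series.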

For the next assay, the system named is NCBI gene 100848466. The assay can be described thus: NVS_NR_bPR: NovaScreen (NVS) Nuclear Receptor Binding Assay for bovine Progextron Receptor (PR) (AID 2283343).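 Also: actives lower bound radioligand signal below DMSO meaning displacement of the label.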 The method in brief: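 Bovine uterine membrane preparation, cell-free; radioligand competitive displacement measured by scintillation counting 18 hours after dosing. Loss of signal versus DMSO baseline indicates binding; primary HTS single concentration 25 uM in duplicate, actives followed in concentration series.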

Where “and” joins values, the source holds several entries; their conditions need not be identical. Equal values may be shown once. Results filed as inconclusive are left out. More than one record can exist for a structure, and the calls need not agree. Calls of active or inactive are those of the source. The calls were made as follows, unless noted: active = hit-call score of the fitted dose curve at least 0.9, where 1 is the maximum; inconclusive = response in the unintended direction; inactive = score below 0.9.

Chain of Androgen Receptor/SRC-1 Co-activator, AR (gene 367) (P10275 whole entry, looked up, the tested form may be a part): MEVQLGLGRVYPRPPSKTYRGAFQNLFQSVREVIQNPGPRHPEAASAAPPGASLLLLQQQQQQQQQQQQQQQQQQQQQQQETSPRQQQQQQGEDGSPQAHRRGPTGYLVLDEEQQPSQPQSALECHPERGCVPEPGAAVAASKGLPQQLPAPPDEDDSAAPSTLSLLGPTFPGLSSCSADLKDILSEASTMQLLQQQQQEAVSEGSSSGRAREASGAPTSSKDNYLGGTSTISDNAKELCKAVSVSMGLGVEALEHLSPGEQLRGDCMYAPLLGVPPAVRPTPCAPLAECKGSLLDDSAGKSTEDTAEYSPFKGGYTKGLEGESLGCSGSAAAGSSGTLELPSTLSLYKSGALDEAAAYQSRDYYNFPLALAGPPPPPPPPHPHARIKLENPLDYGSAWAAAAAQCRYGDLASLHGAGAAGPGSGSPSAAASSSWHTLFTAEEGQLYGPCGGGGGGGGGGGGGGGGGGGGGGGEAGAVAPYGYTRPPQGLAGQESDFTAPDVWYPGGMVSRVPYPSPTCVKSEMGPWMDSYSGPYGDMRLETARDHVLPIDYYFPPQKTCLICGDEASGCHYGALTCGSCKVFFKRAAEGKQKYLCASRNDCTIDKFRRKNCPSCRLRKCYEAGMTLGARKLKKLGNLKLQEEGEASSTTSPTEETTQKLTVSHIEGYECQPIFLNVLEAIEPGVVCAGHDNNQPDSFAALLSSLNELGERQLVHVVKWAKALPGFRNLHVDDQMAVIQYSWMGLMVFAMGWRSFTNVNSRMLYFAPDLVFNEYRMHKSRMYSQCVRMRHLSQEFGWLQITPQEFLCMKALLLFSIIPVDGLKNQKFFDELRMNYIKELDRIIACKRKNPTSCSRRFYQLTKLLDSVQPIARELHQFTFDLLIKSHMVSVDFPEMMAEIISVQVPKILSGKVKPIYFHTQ
Chain of human Constitutive Androstane Receptor (CAR), NR1I3 (gene 9970) (Q14994 whole entry, looked up): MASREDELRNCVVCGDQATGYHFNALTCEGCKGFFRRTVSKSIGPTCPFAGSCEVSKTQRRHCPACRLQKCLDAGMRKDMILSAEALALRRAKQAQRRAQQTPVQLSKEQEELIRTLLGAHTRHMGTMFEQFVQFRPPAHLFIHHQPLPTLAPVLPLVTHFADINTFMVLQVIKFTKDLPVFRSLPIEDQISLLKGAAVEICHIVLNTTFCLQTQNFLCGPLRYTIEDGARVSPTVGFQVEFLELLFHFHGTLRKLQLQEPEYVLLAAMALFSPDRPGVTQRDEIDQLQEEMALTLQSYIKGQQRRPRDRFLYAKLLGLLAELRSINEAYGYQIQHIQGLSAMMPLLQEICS
Chain of rat Mineralocorticoid Receptor (MR), Nr3c2 (gene 25672) (P22199 whole entry, looked up): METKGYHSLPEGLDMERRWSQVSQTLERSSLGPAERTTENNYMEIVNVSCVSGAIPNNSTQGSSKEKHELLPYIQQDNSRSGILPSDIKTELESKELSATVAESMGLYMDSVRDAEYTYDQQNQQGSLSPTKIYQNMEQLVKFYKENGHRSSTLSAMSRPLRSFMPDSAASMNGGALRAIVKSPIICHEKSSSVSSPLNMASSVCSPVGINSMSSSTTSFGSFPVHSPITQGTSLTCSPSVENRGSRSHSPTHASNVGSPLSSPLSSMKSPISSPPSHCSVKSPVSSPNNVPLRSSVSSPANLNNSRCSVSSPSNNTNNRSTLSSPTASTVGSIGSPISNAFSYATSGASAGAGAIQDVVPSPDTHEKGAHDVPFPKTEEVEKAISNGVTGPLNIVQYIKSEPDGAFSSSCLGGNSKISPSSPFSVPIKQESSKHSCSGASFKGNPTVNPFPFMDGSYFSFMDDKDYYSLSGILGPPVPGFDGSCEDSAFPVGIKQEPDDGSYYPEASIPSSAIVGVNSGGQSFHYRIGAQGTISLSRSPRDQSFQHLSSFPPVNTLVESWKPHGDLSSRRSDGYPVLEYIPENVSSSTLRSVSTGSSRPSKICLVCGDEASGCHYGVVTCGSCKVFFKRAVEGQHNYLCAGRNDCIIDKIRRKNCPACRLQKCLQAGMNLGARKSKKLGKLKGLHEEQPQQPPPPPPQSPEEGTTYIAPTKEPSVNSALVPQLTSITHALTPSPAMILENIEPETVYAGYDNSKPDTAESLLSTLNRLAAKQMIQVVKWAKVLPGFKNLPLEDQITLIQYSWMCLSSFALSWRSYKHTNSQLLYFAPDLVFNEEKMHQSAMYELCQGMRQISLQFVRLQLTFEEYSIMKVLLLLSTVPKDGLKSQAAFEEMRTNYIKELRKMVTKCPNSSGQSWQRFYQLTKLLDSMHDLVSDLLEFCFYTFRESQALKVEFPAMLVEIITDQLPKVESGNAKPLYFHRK
Chain of Bile acid receptor (Homo sapiens) (Q96RI1 whole entry, looked up): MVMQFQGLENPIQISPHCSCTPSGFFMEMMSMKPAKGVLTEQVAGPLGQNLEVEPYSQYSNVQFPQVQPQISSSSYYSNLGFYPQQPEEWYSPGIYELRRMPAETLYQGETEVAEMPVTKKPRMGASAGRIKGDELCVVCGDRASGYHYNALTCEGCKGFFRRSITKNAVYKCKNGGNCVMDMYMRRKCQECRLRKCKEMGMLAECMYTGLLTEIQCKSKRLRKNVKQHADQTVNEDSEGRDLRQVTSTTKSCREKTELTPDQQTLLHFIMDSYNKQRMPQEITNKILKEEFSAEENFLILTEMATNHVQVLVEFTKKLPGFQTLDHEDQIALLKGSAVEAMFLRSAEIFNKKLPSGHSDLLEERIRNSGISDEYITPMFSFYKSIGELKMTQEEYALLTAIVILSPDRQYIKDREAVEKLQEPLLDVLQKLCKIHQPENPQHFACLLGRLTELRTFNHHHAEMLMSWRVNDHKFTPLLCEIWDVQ

One may read the AC50 as the concentration at which the activity in the assay is half-maximal. With `O=C(O)c1ccccc1C(c1ccc(O)cc1)c1ccc(O)cc1`, in assay [1], the AC50 was 0.427 µM (active). The outcome in assay [2], in assay [3], in assay [4], in assay [5], in assay [6] and in [7] was inactive.
For `COCC(C)OCC(C)O` (stereo not given), the compound was classed as inactive in assay [1], in assay [3], in assay [5], in assay [6] and in [7].
In the case of `CCCCC(CC)COC(=O)CCCCC(=O)OCc1ccccc1` (stereo not given), the compound was called inactive in [2], in [3], in [4] and in assay [5].
With `CC(=O)NC1(c2cccc(F)c2)CCN(CC[C@@]2(c3ccc(Cl)c(Cl)c3)CN(c3ccccc3)C(=O)CO2)CC1`, the values for the AC50 in [8], in [10] and in [11] were 14 µM (active), 0.835 µM (active) and 8.91 µM (active), respectively. The result in [9], in [3] and in assay [4] was inactive.
`CC[C@H](C)[C@@H](C(=O)O)n1sc2ccccc2c1=O`: the compound was called inactive in assay [12], in [3], in [4] and in assay [5].
With `CCC(=C(c1ccc(O)cc1)c1ccc(OCCN(C)C)cc1)c1ccccc1`, the half-maximal activity concentration (AC50) in assay [13] is 4.37 µM (active) and 3.09 µM (active); in assay [10] it was 0.589 µM (active); in assay [11], 1.33 µM (active); in [1] it was 18.2 µM (active); in assay [2], 6.21 µM (active) and 12.9 µM (active); in [6], 19.8 µM (active) and 20.2 µM (active) and 19.2 µM (active). Besides, the AC50 in assay [7] was 46.8 µM (active) and 46.2 µM (active) and 46.6 µM (active). Further, the result in assay [13], in [14], in [6], in assay [7] and in assay [15] was inactive.
Turning to `CCCCCCCC(=O)O`, the outcome in [10], in [1], in [3], in assay [4] and in assay [5] was inactive.
With `O=c1c(-c2ccc(O)cc2)coc2cc(O)ccc12`, in assay [13], the concentration at half-maximal activity (AC50) was 14 µM (active). The call in [6] and in [7] was inactive.
As for `CCCOC(=O)c1ccc(O)cc1`, the compound was called inactive in [2]. For the same compound, the AC50 in [16] is 6.72 µM (active) and 10.6 µM (active); in assay [3] it was 31.2 µM (active); in assay [4] it was 38.4 µM (active); in assay [5], 16.7 µM (active).
Turning to `CCCOc1sc(C(=O)N2CCC(c3cc(CN)ccc3F)CC2)c(C)c1Br`, the figures for the half-maximal activity concentration (AC50) in assay [8], in [10] and in assay [11] were 7.87 µM (active), 3.64 µM (active) and 7.46 µM (active), respectively. In addition, the call in assay [13] was inactive.
As to `C#C[C@]1(O)CC[C@H]2[C@@H]3CCC4=CC(=O)CC[C@@H]4[C@H]3CC[C@@]21C`, the half-maximal activity concentration (AC50) with NCBI gene 100848466 was 0.0183 µM (active); in assay [2], 5.99 nM (active) and 4.99 nM (active); in [15], 0.5 µM (active). Further, the outcome in [3], in [4] and in assay [5] was inactive.
On to `CC#C[C@]1(O)CC[C@H]2[C@@H]3CCC4=CC(=O)CCC4=C3[C@@H](c3ccc(N(C)C)cc3)C[C@@]21C`, for which the call in assay [11], in assay [3], in assay [14] and in assay [4] was inactive. Moreover, the AC50 with NCBI gene 100848466 was 0.00874 µM (active); in assay [2], 16.7 nM (active) and 46.7 nM (active); in [15], 5.21 µM (active).
As to `COc1ccc([N+](=O)[O-])cc1N`, the result in assay [8], in assay [3], in assay [4] and in assay [5] was inactive.
On to `CC[C@H](c1ccc(O)cc1)[C@@H](CC)c1ccc(O)cc1`, for which the concentration at half-maximal activity (AC50) in [13] is 822 nM (active) and 258 nM (active); in [1] it was 0.00229 µM (active); in assay [16] it was 0.0334 nM (active) and 2.46 nM (active) and 2.68 nM (active); in assay [14] it was 8.83 µM (active); in assay [6] it was 35.6 µM (active). Moreover, the call in [2], in assay [6] and in assay [7] was inactive.

The values are drawn from PubChem BioAssay (EPA / NIEHS).
